# Results: PubChem BioAssay AID1273 (Columbia University Molecular Screening Center, 2008)
# About 1,200 (0.92%) of roughly 130,000 compounds were called active.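 The calls were made as follows: active = inhibition above the mean plus 3 SD, with well images judged a real hit on visual review (cut at about 60% in these data, passing the limit was not always enough); inconclusive = inhibition over the cutoff but images rejected on review; inactive = inhibition not above the cutoff.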 Many of the other results were omitted from the sample, so actives are more common in it than they were.
# Assay: insulin gene promoter suppression in islet cells – imaging, TRM-6 cells (human fetal islet line), eGFP reporter, cell count, primary screen (AID 1273;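 as to normalized cell count: cells exposed to compound for 48 h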)
# Conditions: at 2 µM, reporter expression induced with tamoxifen; inhibition: stronger effect = higher value; normalized cell count: measured here: cell count, toxicity
Structure (SMILES),inhibition,normalized cell count [%]
Cc1cccc(C)c1NC(=S)N(Cc1cccnc1)Cc1ccccc1Cl,-60% (inactive),73.3
CC(NC(=S)NC1CCCCC1)C(c1ccccc1)N1CCOCC1 (centres undefined),-38.9% (inactive),111
CCC(=O)c1cc2c(cc1NC(=O)c1cccs1)OCCO2,80% (active),106
CSCC(NS(=O)(=O)c1ccc(C)cc1)C(=O)O (centres undefined),-387% (inactive),83.3
CCN(CC)Cc1c(C(=O)OC)nnn1-c1nonc1N,72.4% (active),14.1
Cn1nnnc1SCC(=O)N1CCN(C(c2ccccc2)c2ccccc2)CC1,-18.9% (inactive),68.2
COc1cccc(NC(=O)CS(=O)(=O)c2cn(CC(=O)N3CCOCC3)c3ccccc23)c1,-16.7% (inactive),88.8
Cc1onc(-c2ccccc2)c1C(=O)N1CCOCC1,-90% (inactive),78.8
CCCCn1c(CN2CCN(CCO)CC2)nc2ccccc21,-68.6% (inactive),100
Cc1cccc(NC(=O)COc2ccccc2C)n1,-406% (inactive),56.6
CC(=O)c1cc(C#N)c(SCC(=O)C(C)(C)C)nc1C,65.4% (active),142
CCSc1ccccc1C(=O)Nc1ccc2c(c1)OCO2,-63.2% (inactive),84.3
CCOc1ccc(CCN2C(=O)c3cccnc3C2=O)cc1OCC,68.4% (active),94.8
Cc1ccc(NC(=O)CCN2CCc3ccccc3C2)cc1,28.6% (inactive),64.3
Cc1ccc(S(=O)(=O)Cc2cc(-c3ccc(Cl)cc3)no2)cc1,25% (inactive),128
CCOC(=O)CSc1nc(C)cc2c1C(=O)OC2,28.6% (inactive),94.5
N/C(=N\OC(=O)/C=C/c1ccccc1)c1ccc(Br)cc1,14.3% (inactive),133
CC(=O)c1ccc(NC(=O)C(C)NCc2ccc(Cl)cc2)cc1 (centres undefined),-189% (inactive),58.5
Cc1c(Br)ccc(NC(=O)COc2ccccc2C(N)=O)c1C,-5.26% (inactive),50.7
COc1ccc(N2C(=O)/C(=C\c3ccco3)N=C2SCC(N)=O)cc1Cl,91.7% (active),75.5
CN(CC(=O)NCCc1ccccn1)S(=O)(=O)c1ccc(Cl)cc1,-33.3% (inactive),83.8
CN(C)/C=C(/C(=O)c1ccccc1)S(=O)(=O)c1ccc(Cl)cc1,-23.8% (inactive),70.5

Structure (SMILES),inhibition,normalized cell count [%]
CN(C)c1ccc(/C=N\S(=O)(=O)c2ccccc2)cc1,-39.5% (inactive),46.9
O=C(Nc1ccc(N2CCN(C(=O)C3CC3)CC2)cc1)c1cccs1,36.8% (inactive),132
Cc1cc(C)c2c(n1)nn1c(N3CCN(c4cccc(Cl)c4)CC3)cc(C)nc21,-82.8% (inactive),99.8
COC(=O)Cn1c(=NC(=O)c2cc(OC)c(OC)c(OC)c2)sc2cc(OC)ccc21,-14.3% (inactive),101
CN(C)C=NC(=O)c1cccn1-c1ncc(C(F)(F)F)cc1Cl,31.2% (inactive),84.7
C=C(Br)Cn1c(CCCC)nc2ccccc21,85.7% (active),72.7
Cc1ccsc1C(=O)N/N=C/c1ccc([N+](=O)[O-])cc1,6.67% (inactive),153
Cc1nn(-c2ccc([N+](=O)[O-])cc2)c(N)c1-c1ccccc1,25% (inactive),95.4
Cc1ccc(SCC(=O)Nc2ccc3c(c2)OCCO3)cc1,20.6% (inactive),137
O=C(COC(=O)c1ccccn1)Nc1cccc2ccccc12,-83.3% (inactive),96
Cc1cccc(NC(=O)CN2C(=O)c3ccccc3C2=O)c1C,-28.6% (inactive),79
CC(C)C(=O)NCc1cc(-c2ccc(Cl)cc2)no1,55% (inactive),86.2
Cn1c(=O)n(CCc2ccccc2)c(=O)c2c1nc1n2CCCN1c1ccccc1,-196% (inactive),86.5
Cc1ccc(NC(=O)CSc2nnc(-c3cnccn3)n2Cc2ccco2)cc1C,-21.6% (inactive),100
C=C(C)Cn1c(C)cc(C)c(S(=O)(=O)c2ccccc2C)c1=O,78.4% (active),40.9
CC(Oc1ccc(Cl)cc1)C(=O)OCC(=O)Nc1ncc(Cl)cc1Cl (centres undefined),20% (inactive),100
COCCCNC(=S)NNC(=O)C(O)(c1ccccc1)c1ccccc1,-89.5% (inactive),100
O=[N+]([O-])c1ccc(N2CCN(c3ccc(O)cc3)CC2)c(Cl)c1,86.7% (active),135
O=C(O)CSCC(=O)Nc1ccc(C(F)(F)F)cc1,29.4% (inactive),92.1
Cc1ccc(OC(=O)CCC(=O)Nc2ccc(Br)cc2)cc1,-66.7% (inactive),102
C#CCOCCOCCOCCNc1nc(N2CCN(C(=O)[C@H](C(C)C)n3cc(CCO)nn3)CC2)nc(N2CCN(C(=O)[C@H]([C@@H](C)CC)n3cc(CCCN=C(N)N)nn3)CC2)n1,70% (active),95.3
Cc1nc2ccccc2cc1O,67.9% (active),57.9

Structure (SMILES),inhibition,normalized cell count [%]
CC(OC(=O)CCc1nc(=O)c2ccccc2n1C)C(=O)NCc1ccc2c(c1)OCO2 (centres undefined),-58.8% (inactive),141
Cc1cccc(N(C(=O)Cc2cccs2)C(C(=O)NC2CCCC2)c2ccsc2)c1 (centres undefined),-23.3% (inactive),119
CCC1(CC)NC(=O)N(Cc2nc3ccccc3s2)C1=O,-16.7% (inactive),127
COC(=O)CC1=NN(c2ccccc2)C(=O)C1,0% (inactive),102
COc1ccccc1CSc1nc2ccccc2[nH]1,-54.8% (inactive),124
O=C(CC1C(=O)NCCN1Cc1ccc(-c2ccccc2)cc1)NCc1ccncc1 (centres undefined),0% (inactive),65.4
Brc1ccc(-c2nnc(-c3ccccc3)o2)o1,19.1% (inactive),142
CN(C)c1nccc(NCc2ccccc2)c1C#N,40.5% (inactive),140
CCOc1ccc(C(C)=O)cc1COC(=O)c1cnc(Cl)c(Cl)c1,83.3% (active),144
O=Cc1ccc(OCc2cn3ccccc3n2)cc1,36.4% (inactive),194
O=c1c([N+](=O)[O-])cc(C(F)(F)F)cn1Cc1cccc(Cl)c1,-10.7% (inactive),66.7
CCOC(=O)C1(Cc2cccc(OC)c2)CCN(C(C)CC(C)(C)O)CC1 (centres undefined),-275% (inactive),102
CC(=O)c1cnc(SCC(=O)O)nc1C,26.7% (inactive),105
CNS(=O)(=O)c1ccc(NC(=O)C2CC(=O)N(c3ccc(Cl)cc3)C2)cc1 (centres undefined),63.6% (inactive),32.9
Cc1nc2ccccc2cc1C(=O)N/N=C/c1ccc([N+](=O)[O-])cc1,75% (active),81
CCC(=O)c1ccc(OCC(O)Cn2nc(C)c(C(C)=O)c2C)cc1 (centres undefined),20% (inactive),57.4
Cc1ccc(CNC(=O)CCNS(=O)(=O)c2ccc(Br)s2)cc1,37.5% (inactive),94.3
CCn1c(SCc2ccccc2)nc2c(c1=O)SCC2,48.6% (inactive),108
O=C1c2ccccc2C(=O)N1CCC(O)C[N+](=O)[O-] (centres undefined),-17.6% (inactive),90.3
CCOC(=O)c1nnn(-c2nonc2-n2cccc2)c1CN1CCOCC1,13.9% (inactive),62.1
O=[N+]([O-])/C(N=Nc1ccccc1)=N\Nc1ccccc1,7.14% (inactive),142
C=CCNC(=O)COC(=O)CNC(=O)c1cc(Cl)cc([N+](=O)[O-])c1,83.3% (active),37

Structure (SMILES),inhibition,normalized cell count [%]
CCCC(NC(=O)c1ccccc1)c1nc2ccccc2n1Cc1ccc(C(=O)OC)o1 (centres undefined),-17.5% (inactive),206
Cc1ccc(CNC(=O)C2CCCN2C(=O)NCc2ccccc2)cc1 (centres undefined),59% (inactive),73.5
CC1(C)CC(=O)c2cnc3nc4ccccc4n3c2C1,76.2% (active),56.3
CCOC(=O)Cc1ncccc1C(=O)Nc1ccc(OC(F)(F)F)cc1,0% (inactive),62.2
Cc1ccc(OC(=O)c2cc3ccccc3o2)cc1,-79.3% (inactive),174
COCC(=O)Nc1ccc(Br)cc1,73.3% (active),43.9
Cc1ccc(CC(=O)Nc2cccc(C#N)c2)cc1,-16.7% (inactive),153
Cc1ccc(O)c(-c2cc(C(=O)NCc3ccccc3)[nH]n2)c1,7.14% (inactive),81.6
Cc1ccc(N(C(=O)Cc2cccs2)C2C=CS(=O)(=O)C2)cc1Cl (centres undefined),15% (inactive),128
CCCCOC(=O)Nc1nccs1,93.8% (active),53.2
CCSc1sc(CC)cc1C=O,57.1% (inactive),96.8
CCOC(=O)c1nnn(-c2nonc2-n2cccc2)c1CN1CCC(C(=O)OCC)CC1,13.9% (inactive),99.3
O=C(CSc1nc2ccccc2[nH]1)c1cccs1,42.9% (inactive),105
O=C(O)CCCc1ccccc1,-23.8% (inactive),97.5
O=[N+]([O-])c1ccccc1NCc1ccccc1Cl,33.3% (inactive),123
Cc1cc(NC(=O)CN2C(=O)NC(CCc3ccccc3)C2=O)no1 (centres undefined),60% (inactive),76
COc1ccc(C2CC(c3cccs3)=NN2C(=O)CSc2nncs2)cc1OC (centres undefined),66.7% (inactive),95.8
COc1cc(C(=O)N[C@@H](C)C(=O)NCc2ccco2)cc(OC)c1OC,33.3% (inactive),166
Cc1cc([N+](=O)[O-])ccc1NC(=O)c1ccc(NC(=O)C(C)C)cc1,30% (inactive),120
CCCN(CC(=O)Nc1ccc(OC)c(OC)c1)CC(=O)Nc1ccc(F)c(F)c1F,-25% (inactive),134
Fc1ccccc1N=C1Nc2cccc3cccc1c23,88.9% (active),172
